Coupling enz – counter-screen for Giardia aldolase inhibitors: coupling enzyme system; 290,000 compounds, 0.67% hits; activity change, negative = inhibition, % at 58.2 µM, hits read low; coupling enzyme system counterscreen, AmpLite Red fluorescence; in the data active = activity change below about -30%; note: % is set by controls: 0 for no effect and ±100 for the full control effect
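First, compound is pin-transferred into glyceraldehyde-3-phosphate coupling-enzyme reagent at 57.5 uM final and held 10 min at RT. Next, substrate, coupling system and AmpLite Red are added. After 20 min RT, fluorescence (525/598 nm) is read.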
USP1-UAF1 inh – inhibitors of human USP1/UAF1 deubiquitinase; O94782; 390,000 compounds, 0.23% hits; Potency, µM (top dose mostly 57.1 µM), inactives show top-dose activity change, negative = inhibition, most hits filed as inhibitors; recombinant USP1/UAF1, Ub-Rhodamine cleavage fluorescence; active = well fitted curve in the direction sought with a large enough effect; inconclusive = small, poorly fitted or top-dose-only effect, or another doubt; inactive = no such curve, though single readings can be large; an effect the other way counts as inactive or inconclusive; note: potency is the fitted concentration of half-maximal effect; % is set by controls: 0 for no effect and ±100 for the full control effect; nearly all actives have a fitted effect of over 60% in size
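1 nM enzyme complex + cpd, 15 min RT; start with Ub-Rho 150nM final; kinetic fluorescence ex 480/em 540, 6 reads q60 s. Buffer 50mM HEPES pH 7.8, 0.5mM EDTA, 0.1 mg/ml BSA, 1mM TCEP, 0.01% Tween-20.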
Tau fibril ThT – inhibitors of human tau fibril formation, thioflavin T binding; P10636; recombinant tau K18 P301L, heparin-induced fibrillization, ThT fluorescence; Potency, µM (top dose mostly 57.4 µM), inactives show at the top dose activity, negative = inhibition, most hits filed as inhibitors; 270,000 compounds, 2.1% hits; active = well fitted curve in the direction sought with a large enough effect; inconclusive = small, poorly fitted or top-dose-only effect, or another doubt; inactive = no such curve, though single readings can be large; an effect the other way counts as inactive or inconclusive; note: potency is the fitted concentration of half-maximal effect; % is set by controls: 0 for no effect and ±100 for the full control effect; nearly all actives have a fitted effect of over 55% in size
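Aggregation was driven by heparin (20 uM final) acting on recombinant tau […] bearing P301L in 100 mM sodium acetate pH 7; fibrils were detected with Thioflavin T.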
Tau FP inhib – tau fibrillization inhibition (FP). P10636. K18 P301L tau heparin fibrillization, Alexa594 FP, 6 h. Potency, µM (titrated, usually from 57.7 µM), without a hit: at the top dose activity, negative = inhibition, hits mostly inhibitors. 280,000 compounds, 0.39% hits; active = well fitted curve in the direction sought with a large enough effect; inconclusive = small, poorly fitted or top-dose-only effect, or another doubt; inactive = no such curve, though single readings can be large; an effect the other way counts as inactive or inconclusive; note: potency is the fitted concentration of half-maximal effect; % is set by controls: 0 for no effect and ±100 for the full control effect; nearly all actives have a fitted effect of over 55% in size
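Recombinant K18 P301L […], labeled with Alexa 594 at 0.24 uM over 15 uM unlabeled; heparin inducer 20 uM final; 37 C, 6 hr; FP endpoint.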
Tau fluor counter – counter-screen for tau fibril formation inhibitors. tau K18 P301L Alexa594 fluorescence, heparin fibrillization. Potency, µM (top dose mostly 57.7 µM), for inactives: at the highest dose activity change, negative = decrease. 280,000 compounds, 0.93% hits. AID 1463; active = well fitted curve in the direction sought with a large enough effect; inconclusive = small, poorly fitted or top-dose-only effect, or another doubt; inactive = no such curve, though single readings can be large; an effect the other way counts as inactive or inconclusive; note: potency is the fitted concentration of half-maximal effect; % is set by controls: 0 for no effect and ±100 for the full control effect; nearly all actives have a fitted effect of over 55% in size
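Human tau K18 P301L (15 uM unlabeled, 0.24 uM Alexa 594-labeled) in 100 mM sodium acetate pH 7 with 20 uM heparin, 6 hr at 37 C. ThT 30 uM added, 1 hr ambient; Alexa 594 FP and total fluorescence read at 555/632 nm.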
Tau TEM fibril – Inhibits tau K18 fibrillization by TEM grading; shares compounds with Tau fibril ThT; recombinant tau K18 P301L fibrillization, TEM grading; stronger effect = higher value; fibril grade (0 = clumped fibrils, 4 = only tiny pieces) (concentration not given with the values); 45 compounds, 70% hits;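 active = compounds whose electron micrographs showed tau fibrils broken into shorter filaments or fragments, graded high on fibril breakup; inconclusive = micrographs gave an unclear fibril picture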
tau sediment – tau fibrillization inhibition by sedimentation; recombinant tau K18 P301L (four-repeat tau fragment), sedimentation SDS-PAGE densitometry; inhibition, % at 100 µM; shares compounds with Tau fibril ThT; 110 compounds, 50% hits; in the data active = inhibition above about 40%; inconclusive = no clear call, values can overlap the other calls; inactive = below about 18%
CASP1 redox cat – caspase-1 inhibition with catalase present. shares compounds with Coupling enz. caspase-1 Ac-WEHD-AFC fluorescence rate, catalase buffer. Potency, µM (doses to about 57.5 µM), for inactives: at the top dose activity change, negative = inhibition, usual class: inhibitors. 30 tested, under 10 active
Casp1 confirm – blocks human caspase-1 activity in concentration-response; shares compounds with Coupling enz; purified caspase-1, fluorogenic substrate cleavage; Potency, µM (titrated, usually from 57.5 µM), for the others: at the top dose activity change, negative = inhibition, hits mostly inhibitors; 60 compounds, 20% hits; AID 896
CASP7 inh CRC – blocks human caspase-7 activity in concentration-response. shares compounds with Coupling enz. recombinant caspase-7, fluorogenic substrate cleavage. Potency, µM (top dose mostly 57.5 µM), inactives show at the top dose activity change, negative = inhibition, most hits filed as inhibitors. 60 tested, under 10 active; active = well fitted inhibition curve with a large enough effect in the main read-out, with a control signal flat, not every such curve was filed as active; inconclusive = small, poorly fitted or top-dose-only effect, or a change in a side signal; inactive = no such curve, though single readings can be large or run the other way
CASP7 redox cys – counter-screen for redox active caspase-7 inhibitors: cysteine buffer. shares compounds with Coupling enz. caspase-7 enzyme with cysteine, fluorogenic substrate, redox counterscreen. Potency, µM (series often up to 57.5 µM), for inactives: at the top dose activity change, negative = inhibition, hits mostly inhibitors. 60 tested, under 10 active
Casp7 catalase – caspase-7 inhibition with catalase present; shares compounds with Coupling enz; Caspase-7 Ac-DEVD-AFC fluorescence rate, catalase buffer; Potency, µM (top dose mostly 57.5 µM), for inactives: at the top dose activity, negative = inhibition, most hits filed as inhibitors; 30 tested, under 10 active; AID 909
CASP1 redox cys – counter-screen for redox active caspase-1 inhibitors: cysteine buffer; recombinant caspase-1, fluorogenic substrate, cysteine buffer; shares compounds with Coupling enz; AID 929; 60 tested, under 10 active; Potency, µM (highest dose often 57.5 µM), for the others: at the highest dose activity change, negative = inhibition, most hits filed as inhibitors
* = called active by the depositor; ? = inconclusive; . = no result shown. Compounds with a hit are over-represented: about 2.3% of the library has one in this group of screens. Unless noted, calls come from the whole dose curve; as a rule, active = well fitted inhibition curve with a large enough effect in the main read-out, with a control signal flat; inconclusive = small, poorly fitted or top-dose-only effect, or a change in a side signal; inactive = no such curve, though single readings can be large or run the other way.

SMILES | Coupling enz | USP1-UAF1 inh | Tau fibril ThT | Tau FP inhib | Tau fluor counter | Casp1 confirm | CASP7 inh CRC | CASP7 redox cys | CASP1 redox cys | others
CC(N)[C@H](O)c1ccc(O)c(O)c1 (some centres undefined) | . | . | 3.5µM* | ? | ? | . | . | . | . | Tau TEM fibril=2*;tau sediment=70*
CCCCCc1cc(O)c2c(c1)OC(C)(C)[C@@H]1CCC(C(=O)O)=C[C@H]21 | -2 | . | -7% | -6% | -3% | . | . | . | .
CCc1ccc(-n2nc(C)c3c(C(=O)NCCc4ccc(OC)c(OC)c4)cc(C)nc32)cc1 | . | -18% | ? | 2% | -29% | . | . | . | .
Cn1ncnc2c(=O)n(C)c(=O)nc1-2 | -94* | 0.032µM* | 11µM* | ? | -11% | 2µM* | 4µM* | -17% | -15% | CASP1 redox cat=1.1µM*;Casp7 catalase=?
Cc1cc2c(cc1C)-n1c(-c3ccccc3)c3c(=O)n(C)c(=O)n(C)c3c1C(c1ccco1)N2 (centres undefined) | . | -18% | ? | -8% | -18% | . | . | . | .
C[C@@H]1C(=O)O[C@H]2CC34[C@H]5C[C@@H](C(C)(C)C)[C@]36[C@@H](OC(=O)[C@@H]6O)O[C@@]4(C(=O)O5)[C@]21O (some centres undefined) | . | 9% | . | . | . | . | . | . | .
C[C@]12Cc3cn4c(nc3C=C1CC[C@H]1[C@@H]2CC[C@@]2(C)[C@H]1CC[C@@]2(O)C#N)nc1ccccc14 | . | . | . | . | . | ? | ? | ? | ?
O=C1NC(=S)NC(=O)C1=Cc1cccn1-c1ccc(O)cc1 | 0 | -13% | 25µM* | -7% | ? | . | . | . | .
